# Compounds with a hit are over-represented: about 6.7% of the library has one in this group of screens.
# T cruzi growth = T. cruzi proliferation inhibition. T. cruzi beta-gal in NIH3T3, GalScreen luminescence, 90 h. inhibition, % at 8.34 µM. 77,000 compounds, 5.9% hits;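 active means mean inhibition above about 93%, with at least 55% of replicates each passing it, limit read from the data, passing the limit was not always enough; inconclusive means only one of those two conditions holds; inactive means neither condition holds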
# C diff HTS = C. difficile growth inhibition. growth activity, negative = inhibition, % at 16 µg/mL (by protocol). 86,000 compounds, 0.25% hits. Clostridium difficile clinical isolate growth, OD600, 24 h; stronger effect = lower value;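 active means mean growth activity at or below -80% and every replicate also at or below -80%; inconclusive means mean at or below -80% but some replicate above -80%; inactive means mean growth activity above -80%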
# Pf Dd2 inh = blocks growth of Plasmodium falciparum Dd2 parasites. P. falciparum Dd2 growth, SYBR Green, 72 h; stronger effect = lower value. activity change, % at 10 µM. 94,000 compounds, 2.3% hits; in the data active means activity change below about -80%; inconclusive means no clear call, values can overlap the other calls
# Hits are given with their value; - = inactive; ? = inconclusive; . = no result shown.
SMILES,T cruzi growth,C diff HTS,Pf Dd2 inh
O=C(Nc1ccc(F)cc1)N1CCCCN2[C@@H](CO)[C@@H](c3ccc(-c4ccncc4)cc3)[C@@H]2C1,-,-,-
C[C@H]1CCCCO[C@H](CN(C)C(=O)C2CCCCC2)[C@@H](C)CN([C@@H](C)CO)C(=O)c2cc(NC(=O)Nc3ccccc3)ccc2O1,-,-,-
C[C@@H]1CN([C@H](C)CO)S(=O)(=O)c2ccc(-c3cccc(C#N)c3)cc2O[C@@H]1CN(C)C(=O)c1ccncc1,.,-,-
Cc1cc(C(=O)Nc2cccc3c2O[C@@H](CN(C)Cc2ccc(C(=O)O)cc2)[C@H](C)CN([C@H](C)CO)C3=O)n(C)n1,.,-,-
COc1ccccc1-c1cnc2c(c1)C(=O)N([C@H](C)CO)C[C@@H](C)[C@H](CN(C)Cc1cccnc1)O2,-,-,-
C[C@@H]1CN([C@@H](C)CO)C(=O)c2cc(NC(=O)Cc3cn(C)c4ccccc34)ccc2O[C@H]1CN(C)S(=O)(=O)c1cccs1,-,.,-
CCC(=O)N1CC2(CCN(C(=O)Nc3ccccc3F)CC2)c2c([nH]c3cc(OC)ccc23)[C@@H]1CO,.,-,-85.3
COc1ccccc1CN1C[C@@H](C)[C@H](OC)CN(C)C(=O)c2ccc(NC(=O)Nc3ccccc3OC)cc2OC[C@H]1C,-,.,-90
N#C[C@H]1[C@H](c2ccccc2C2=CCCC2)[C@@H](CO)N1C(=O)C1CC1,.,-,-
COc1ccc(NC(=O)Nc2ccc3c(c2)CC(=O)N([C@@H](C)CO)C[C@H](C)[C@H](CN(C)S(C)(=O)=O)O3)cc1,-,-,-
C[C@@H]1CN([C@@H](C)CO)C(=O)c2cc(NC(=O)Cc3cn(C)c4ccccc34)ccc2O[C@H]1CN(C)C(=O)Nc1cccc2ccccc12,-,.,-
O=C(C[C@H]1CC[C@H]2[C@@H](COC[C@H](O)CN2C(=O)Nc2ccc(C(F)(F)F)cc2)O1)NCCc1ccncc1,-,-,-
CCCN(C)C[C@H]1Oc2ncc(C#Cc3ccccc3OC)cc2C(=O)N([C@H](C)CO)C[C@H]1C,.,-,-87.3
C[C@H](CO)N1C[C@H](C)[C@@H](CN(C)Cc2ccc(-c3ccccc3)cc2)Oc2ccc(NC(=O)Nc3ccc(C(F)(F)F)cc3)cc2C1=O,?,-,-85.2
C[C@@H]1CN([C@H](C)CO)C(=O)c2c(c3ccccc3n2C)-c2ccccc2CO[C@H]1CN(C)Cc1ccc2c(c1)OCO2,.,-,-
C[C@H](CO)N1C[C@H](C)[C@@H](CN(C)Cc2ccccc2)Oc2cc(C#CCN(C)C)ccc2S1(=O)=O,-,-,-
Cc1noc(C)c1NC(=O)N(C)C[C@H]1OCCCC[C@H](C)Oc2ccc(NC(=O)Nc3ccc(F)cc3)cc2C(=O)N([C@@H](C)CO)C[C@@H]1C,-,-,-
COc1ccccc1C#Cc1ccc([C@H]2[C@@H](C#N)N(C(=O)C3CCCCC3)[C@H]2CO)cc1,-,-,-91.6
C[C@@H]1CN([C@@H](C)CO)S(=O)(=O)c2ccc(C#CC3CC3)cc2O[C@@H]1CN(C)Cc1cccc(F)c1,.,-,-
COc1ccc(CNC(=O)C[C@@H]2CC[C@@H]3[C@H](COc4ccc(NC(=O)C5CC5)cc4C(=O)N3C)O2)cc1,-,-,-
C[C@@H]1CN([C@H](C)CO)C(=O)c2cccc(NC(=O)Nc3ccc(F)cc3)c2O[C@@H]1CN(C)S(=O)(=O)c1cn(C)cn1,-,.,-
C[C@H](CO)N1C[C@H](C)[C@H](CN(C)C(=O)NC2CCCCC2)Oc2ccc(NC(=O)C3CC3)cc2CC1=O,-,-,-
COc1ccc2c3c([nH]c2c1)[C@@H](CO)NCC31CCN(S(=O)(=O)c2cccs2)CC1,.,-,-
Cn1cnc(CCNC(=O)C[C@H]2CC[C@H]3[C@@H](COC[C@H](O)CN3C(=O)Nc3ccccc3)O2)c1,-,-,-
COc1ccc2c3c(n(C)c2c1)[C@@H](CO)N(C(=O)C1CC1)CC31CCN(C(=O)Nc2cccc(F)c2)CC1,.,-,-91
C[C@@H]1CN([C@@H](C)CO)C(=O)c2cc(NC(=O)Cc3ccccc3)ccc2O[C@@H](C)CCCCO[C@@H]1CN(C)S(=O)(=O)c1ccc(F)cc1,-,-,-87
C[C@@H]1CN([C@@H](C)CO)C(=O)c2cc(NC(=O)Nc3ccc(C(F)(F)F)cc3)ccc2O[C@H]1CN(C)CC1CCCCC1,-,-,-86.2
C[C@H]1CN([C@@H](C)CO)S(=O)(=O)c2ccc(C#Cc3ccccc3F)cc2O[C@H]1CN(C)C(=O)c1ccc2c(c1)OCO2,.,-,-88

# Screening results from PubChem BioAssay.
